In the supplement of paper PMC6992640:
± gives the standard deviation of the averaged measurements.

What was measured:
Assay in all cases: cell viability (% of vehicle); higher = less cytotoxic
Conditions in all cases: 10 µM; 72 h
[1] = tested on: HCI01 (cells of a triple-negative basal-like breast cancer xenograft)
[2] = tested on: HCI03 (cells of an ER-positive luminal breast cancer xenograft)
[3] = tested on: HCI09 (cells of a triple-negative luminal androgen receptor type breast cancer xenograft)
[4] = tested on: HCI11 (cells of an ER-positive luminal breast cancer xenograft)
[5] = tested on: HCI13 (cells of an ER-positive luminal breast cancer xenograft)
[6] = tested on: HCI16 (cells of a triple-negative basal-like breast cancer xenograft)
[7] = tested on: UCD52 (cells of a triple-negative basal-like breast cancer xenograft)
[8] = tested on: WHIM2 (cells of a triple-negative basal-like breast cancer xenograft)
[9] = tested on: WHIM30 (cells of a triple-negative basal-like breast cancer xenograft)
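Also: PDX cells carrying CMV promoter-driven luciferase, viability read as total photon flux per second by IVIS imaging following D-luciferin, vehicle control 0.1% DMSO.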

Work on `C[C@H](C(=O)O)c1ccc(-c2ccccc2)c(F)c1` [(S)-Flurbiprofen] yielded a cell viability [1] of 109 ± 15, a cell viability [2] of 138 and a cell viability [3] of 98.3 ± 21. For the same compound, the cell viability [4] was 78.6, the cell viability [5] was 98.7 ± 1.3 and the cell viability [6] was 107. It also gave a cell viability [7] of 103 ± 2.4, a cell viability [8] of 103 ± 13 and a cell viability [9] of 106 ± 5.7.

`O=C(O)c1ccc2ccccc2c1O.OCc1cc(C(O)CNCCCCCCOCCCCc2ccccc2)ccc1O` (stereo not drawn) [Salmeterol xinafoate] showed a cell viability [1] of 86 ± 1.1, a cell viability [2] of 92.5 and a cell viability [3] of 57.3 ± 8. For the same compound, the cell viability [4] was 75.2, the cell viability [5] was 88.6 ± 9.6 and the cell viability [6] was 76.1. For the same compound, the cell viability [7] was 62.1 ± 0.9, the cell viability [8] was 66.7 ± 13 and the cell viability [9] was 107 ± 20.

`CC(OC1OCCN(Cc2nc(=O)n(P(=O)(O)O)[nH]2)C1c1ccc(F)cc1)c1cc(C(F)(F)F)cc(C(F)(F)F)c1.CNCC(O)C(O)C(O)C(O)CO.CNCC(O)C(O)C(O)C(O)CO` (stereo not drawn) [Fosaprepitant dimeglumine salt] was tested, and the cell viability [1] was 67.4 ± 51, the cell viability [2] was 103 and the cell viability [3] was 52.4 ± 27. For the same compound, the cell viability [4] was 85.1, the cell viability [5] was 76.2 ± 6.3 and the cell viability [6] was 91.7. For the same compound, the cell viability [7] was 57.2 ± 7.3, the cell viability [8] was 79.7 ± 44 and the cell viability [9] was 109 ± 2.4.

Work on `CCCC(=O)[O-].[Na+]` [Sodium butyrate] yielded a cell viability [1] of 99.3 ± 20, a cell viability [2] of 85.5 and a cell viability [3] of 89.8 ± 3.3. It also gave a cell viability [4] of 92.5, a cell viability [5] of 47.1 ± 5.4 and a cell viability [6] of 91.9. The cell viability [7] was 73.7 ± 6.9, the cell viability [8] was 83.5 ± 18 and the cell viability [9] was 119 ± 11.

In the case of `Cl.NC(N)=NC(=O)c1nc(Cl)c(N)nc1N.O.O` [Amiloride HCl dihydrate], the cell viability [1] is reported as 99.2 ± 7.3, the cell viability [2] is reported as 102 and the cell viability [3] is reported as 121 ± 1.5. The cell viability [4] was 89.4, the cell viability [5] was 102 ± 8.4 and the cell viability [6] was 115. It also gave a cell viability [7] of 96.35 ± 0.8, a cell viability [8] of 86 ± 16 and a cell viability [9] of 114 ± 8.2.

Compound `C#CC1(OC(C)=O)CCC2C3CCC4=CC(OC(C)=O)CCC4C3CCC21C` (stereo not drawn) [Ethynodiol diacetate] has a cell viability [1] of 136 ± 22, a cell viability [2] of 118 and a cell viability [3] of 86.3 ± 5.5. It also gave a cell viability [4] of 73.4, a cell viability [5] of 142 ± 16 and a cell viability [6] of 136. It also gave a cell viability [7] of 84.9 ± 5.6, a cell viability [8] of 107 ± 17 and a cell viability [9] of 112 ± 16.

`Cc1ccc(-c2cc(C(F)(F)F)nn2-c2ccc(S(N)(=O)=O)cc2)cc1` [Celecoxib] showed a cell viability [1] of 139 ± 24, a cell viability [2] of 110 and a cell viability [3] of 94.7 ± 7.4. For the same compound, the cell viability [4] was 94.4, the cell viability [5] was 94 ± 2.9 and the cell viability [6] was 112. For the same compound, the cell viability [7] was 70.1 ± 3.8, the cell viability [8] was 93.3 ± 12 and the cell viability [9] was 100.5 ± 1.

Compound `CC(C)(C)NCC(O)c1cc(O)cc(O)c1.CC(C)(C)NCC(O)c1cc(O)cc(O)c1.O=S(=O)(O)O` (stereo not drawn) [Terbutaline Sulfate] has a cell viability [1] of 114.4 ± 0.83, a cell viability [2] of 110 and a cell viability [3] of 98.9 ± 20. The cell viability [4] was 109, the cell viability [5] was 88.5 ± 2.1 and the cell viability [6] was 127. It also gave a cell viability [7] of 79.6 ± 5.6, a cell viability [8] of 106 ± 18 and a cell viability [9] of 123 ± 6.

With `NC(N)=Nc1nc(CSCCC(N)=NS(N)(=O)=O)cs1` [Famotidine] the cell viability [1] was 120 ± 16, the cell viability [2] was 127 and the cell viability [3] was 103 ± 8.7. For the same compound, the cell viability [4] was 98.9, the cell viability [5] was 149 ± 20 and the cell viability [6] was 98.6. The cell viability [7] was 78.5 ± 6.2, the cell viability [8] was 85.9 ± 6.1 and the cell viability [9] was 165 ± 4.1.

Compound `CCCCOc1ccc(C(=O)CCN2CCCCC2)cc1.Cl` [Dyclonine HCl] has a cell viability [1] of 91.4 ± 36, a cell viability [2] of 110 and a cell viability [3] of 98.2 ± 18. For the same compound, the cell viability [4] was 110, the cell viability [5] was 60.5 ± 2.6 and the cell viability [6] was 88.6. For the same compound, the cell viability [7] was 90.6 ± 12, the cell viability [8] was 40 ± 16 and the cell viability [9] was 129 ± 30.

Work on `N#CC(=C1SCC(c2ccc(Cl)cc2Cl)S1)n1ccnc1` (stereo not drawn) [Luliconazole] yielded a cell viability [1] of 131 ± 29, a cell viability [2] of 108 and a cell viability [3] of 73.3 ± 15. It also gave a cell viability [4] of 90.6, a cell viability [5] of 70.2 ± 5.6 and a cell viability [6] of 72.4. The cell viability [7] was 88.5 ± 4.3, the cell viability [8] was 97.1 ± 3.4 and the cell viability [9] was 130 ± 7.6.

With `CCCc1nn(C)c2c(=O)nc(-c3cc(S(=O)(=O)N4CCN(C)CC4)ccc3OCC)[nH]c12.O=C(O)CC(O)(CC(=O)O)C(=O)O` [Sildenafil Citrate] the cell viability [1] was 116 ± 2.8, the cell viability [2] was 144 and the cell viability [3] was 96 ± 15. For the same compound, the cell viability [4] was 118, the cell viability [5] was 130 ± 23 and the cell viability [6] was 94.4. The cell viability [7] was 88.2 ± 4, the cell viability [8] was 83.8 ± 4.8 and the cell viability [9] was 53.9 ± 10.

Work on `COc1ccc2[n-]c(S(=O)Cc3ncc(C)c(OC)c3C)nc2c1.COc1ccc2[n-]c(S(=O)Cc3ncc(C)c(OC)c3C)nc2c1.[Mg+2]` (stereo not drawn) [Esomeprazole Magnesium] yielded a cell viability [1] of 77 ± 60, a cell viability [2] of 143 and a cell viability [3] of 84.6 ± 31. The cell viability [4] was 92.6, the cell viability [5] was 165 ± 18 and the cell viability [6] was 112. The cell viability [7] was 99.55 ± 0.87, the cell viability [8] was 94.2 ± 9.3 and the cell viability [9] was 181 ± 29.

In the case of `CC(C)CC(N)=O` [Isovaleramide], the cell viability [1] is reported as 103 ± 22, the cell viability [2] is reported as 132 and the cell viability [3] is reported as 97.6 ± 3.4. The cell viability [4] was 98.5, the cell viability [5] was 104 ± 13 and the cell viability [6] was 94.6. The cell viability [7] was 99.9 ± 2, the cell viability [8] was 98.5 ± 13 and the cell viability [9] was 96.1 ± 7.9.

`Cc1ccsc1C(=CCCN1CCC[C@@H](C(=O)O)C1)c1sccc1C` [Tiagabine] was tested, and the cell viability [1] was 96.4 ± 12, the cell viability [2] was 81.9 and the cell viability [3] was 105 ± 4.9. For the same compound, the cell viability [4] was 84.2, the cell viability [5] was 96.9 ± 1.7 and the cell viability [6] was 115. The cell viability [7] was 89.1 ± 5.2, the cell viability [8] was 100 ± 22 and the cell viability [9] was 96 ± 12.

Work on `O=C(O)CCC(=O)O.O=C(OC1CN2CCC1CC2)N1CCc2ccccc2C1c1ccccc1` (stereo not drawn) [Solifenacin succinate] yielded a cell viability [1] of 90.4 ± 10, a cell viability [2] of 107 and a cell viability [3] of 91.8 ± 7. The cell viability [4] was 86.9, the cell viability [5] was 118 ± 9.5 and the cell viability [6] was 104. It also gave a cell viability [7] of 57.36 ± 0.49, a cell viability [8] of 76.8 ± 2.9 and a cell viability [9] of 87.6 ± 3.7.

Compound `COc1ccc(CNc2nc(N3CCCC3CO)ncc2C(=O)NCc2ncccn2)cc1Cl` (stereo not drawn) [Avanafil] has a cell viability [1] of 155 ± 7.5, a cell viability [2] of 117 and a cell viability [3] of 102 ± 23. For the same compound, the cell viability [4] was 143, the cell viability [5] was 123 ± 11 and the cell viability [6] was 121. For the same compound, the cell viability [7] was 104 ± 15, the cell viability [8] was 130 ± 2.6 and the cell viability [9] was 135 ± 7.5.

In the case of `CC1(C)SC2C(NC(=O)C(N)c3ccccc3)C(=O)N2C1C(=O)[O-].[Na+]` (stereo not drawn) [Ampicillin], the cell viability [1] is reported as 101.47 ± 0.042, the cell viability [2] is reported as 101 and the cell viability [3] is reported as 104 ± 9.8. The cell viability [4] was 84.6, the cell viability [5] was 86.7 ± 9.1 and the cell viability [6] was 78.9. It also gave a cell viability [7] of 83.5 ± 3.9, a cell viability [8] of 77.9 ± 1.1 and a cell viability [9] of 112 ± 20.

For `CC(C)OC(=O)OCOP(=O)(COC(C)Cn1cnc2c(N)ncnc21)OCOC(=O)OC(C)C.O=C(O)C=CC(=O)O` (stereo not drawn) [Tenofovir Disoproxil Fumarate], the cell viability [1] was 106 ± 2.7, the cell viability [2] was 130 and the cell viability [3] was 94.5 ± 7.6. For the same compound, the cell viability [4] was 97, the cell viability [5] was 51.9 ± 9.2 and the cell viability [6] was 105. It also gave a cell viability [7] of 106 ± 12, a cell viability [8] of 118 ± 28 and a cell viability [9] of 136 ± 10.

`CCOC(=O)CCC(=O)OC1C(OC2C(C)C(OC3CC(C)(OC)C(O)C(C)O3)C(C)C(=O)OC(CC)C(C)(O)C(O)C(C)C(=O)C(C)CC2(C)O)OC(C)CC1N(C)C` (stereo not drawn) [Erythromycin Ethylsuccinate] was tested, and the cell viability [1] was 105 ± 5.4, the cell viability [2] was 97.5 and the cell viability [3] was 97.4 ± 21. The cell viability [4] was 96.1, the cell viability [5] was 69.6 ± 1.3 and the cell viability [6] was 132. The cell viability [7] was 87.3 ± 4.6, the cell viability [8] was 105 ± 20 and the cell viability [9] was 108 ± 16.

For `COc1cc(C=CC(=O)CC(=O)C=Cc2ccc(O)c(OC)c2)ccc1O` [Curcumin], the cell viability [1] was 94.5 ± 54, the cell viability [2] was 135 and the cell viability [3] was 69.3 ± 40. It also gave a cell viability [4] of 51, a cell viability [5] of 98.4 ± 44 and a cell viability [6] of 110. For the same compound, the cell viability [7] was 127 ± 22, the cell viability [8] was 145 ± 53 and the cell viability [9] was 197 ± 9.6.

`CC(=O)Nc1cccc(-n2c(=O)n(C3CC3)c(=O)c3c(Nc4ccc(I)cc4F)n(C)c(=O)c(C)c32)c1` was tested, and the cell viability [1] was 103 ± 34, the cell viability [2] was 94 and the cell viability [3] was 82.1 ± 34. The cell viability [4] was 98.3, the cell viability [5] was 110 ± 16 and the cell viability [6] was 120. It also gave a cell viability [7] of 48 ± 14, a cell viability [8] of 74.2 ± 8.9 and a cell viability [9] of 133 ± 24.
